Calls of active or inactive are those of the source. The calls were made as follows: active = hit-call score of the fitted dose curve at least 0.9, where 1 is the maximum; inactive = score below 0.9.
What follows are compounds tested on Macrophage colony-stimulating factor (MCSF), CSF1 (gene 1435) (assay: BSK_hDFCGF_MCSF: BioMAP Diversity Plus: hDFCGF Assay for Macrophage colony-stimulating factor (MCSF) Biomarker Activity (AID 2283060)). Settings: primary human foreskin fibroblasts; actives raise or lower the signal.
Description: BSK_hDFCGF is a cell-based, multiplexed-readout assay that uses foreskin fibroblast, a human skin primary cell, with measurements taken at 24 hours after chemical dosing in a 96-well plate.BSK_hDFCGF_MCSF is an assay component measured in the BSK_hDFCGF assay. It measures M-CSF antibody related to regulation of gene expression using ELISA technology.Data from the assay component BSK_hDFCGF_MCSF was analyzed into 1 assay endpoint. This assay endpoint, BSK_hDFCGF_MCSF, was analyzed with bidirectional fitting relative to DMSO as the negative control and baseline of activity. Using a type of binding reporter, gain or loss-of-signal activity can be used to understand changes in the signaling as they relate to the gene CSF1. Furthermore, this assay endpoint can be referred to as a primary readout, because this assay has produced multiple assay endpoints where this one serves a signaling function. To generalize the intended target to other relatable targets, this assay endpoint is annotated to the cytokine intended target family, where the subfamily is colony stimulating factor.
The levels of cell surface (or secreted, indicated by the prefix "s") biomarker endpoints were measured by ELISA. Overt cytotoxicity to cells in confluent adherent cultures (all systems other than the BT system) was assessed by measuring total protein levels using sulforhodamine B (SRB) staining in parallel cultures at the time of biomarker measurements, indicated as SRB endpoints. For proliferation assays for adherent cell types, individual cell types are cultured at sub-confluence and relative cell numbers quantified by SRB staining at time points optimized for each system (48 h: 3C and CASM3C systems; 72 h: BT and HDF3CGF systems; 96 h: SAg system). SRB was performed by staining cells with 0.1% SRB after fixation with 10% TCA and reading wells at 560 nm.Viability and proliferation of PBMC (T cells) was quantified by Alamar Blue reduction for the SAg and BT systems. For PBMC viability (referred to as PBMC Cytotoxicity within the assay endpoint names), cells were plated (75,000/well in a 96-well plate) and then chemical samples added for 1 h before addition of activators, SEB and TSST-1 (20 ng/mL final concentration each). Cells were incubated for 90 h. Then, Alamar Blue (20 uL/well) (Invitrogen, Cat DAL1100) was added for 6 h, and the plates were read with a fluorescence microplate reader at 546/580 nm (excitation/emission). For PBMC proliferation, cells were plated and activated as above but incubated for only 16 h prior to addition of Alamar Blue. Plates were read after 6 h.

Row | Compound | AC50 | outcome
1 | O=CCCCC=O | 30.6 µM (active) | 
2 | Cc1c2ccccc2c(C)c2c1ccc1ccccc12 | 5.48 µM (active) | 
3 | Cc1ccc2oc(CN(Cc3ccccc3)C(=O)Nc3c(F)cc(F)cc3F)c(-c3ccc(Cl)cc3)c2c1 |  | inactive
4 | CC/C(=C(/CC)c1ccc(O)cc1)c1ccc(O)cc1 | 20 µM (active) | 
5 | CCCCCCCCOc1ccc(C(=O)c2ccccc2)c(O)c1 |  | inactive
6 | CCCCCCCCCC(=O)O |  | inactive
7 | O=C(O)c1ccccc1-n1cc(C(=O)O)c(=O)c2cc(Nc3c(F)cc(F)cc3Cl)c(Cl)cc21 |  | inactive
8 | O=C1CCC(C2CCCCC2)CC1 | 29.8 µM (active) | 
9 | CCCCCCCCCCCO | 29.8 µM (active) | 
10 | O=c1[nH]sc2ccccc12 | 3.22 µM (active) | 
11 | Cc1ccc(C(C)C)cc1 |  | inactive
12 | c1ccc2n[nH]nc2c1 |  | inactive
13 | NCc1cccc(C2CCN(C(=O)c3ccc(C#Cc4ccccc4F)o3)CC2)c1 | 7.78 µM (active) | 
14 | O=C(Nc1ccc(Cl)cc1)Nc1ccc(Cl)c(Cl)c1 | 0.284 µM (active) | 
15 | CC[C@H](NC(=O)c1cc(F)ccc1NS(=O)(=O)c1cccc2cccnc12)c1ccccc1 |  | inactive
16 | O=C(O)Cc1cc(I)c(Oc2ccc(O)c(I)c2)c(I)c1 |  | inactive
17 | Cc1oc2c(NC(=O)c3c(Cl)cccc3Cl)cccc2c1C(C)(C)O |  | inactive
18 | CCOC(=O)O[C@H](C)OC(=O)c1ccc2c(c1)cc(C(=O)NC1CCN(C(C)C)CC1)n2Cc1cc(-c2ccc(Cl)s2)on1 | 5.16 µM (active) | 
19 | CCCCCCCCN(C)CCCCCCCC |  | inactive
20 | CCCCCc1ccc(N)cc1 |  | inactive

Row | Compound | AC50 | outcome
21 | COc1ccc2cc(S(=O)(=O)N[C@H](CC(=O)N[C@H](Cc3ccc(CN4[C@H](C)CCC[C@@H]4C)cc3)C(=O)N(C)C(C)C)c3ccc4c(c3)OCO4)ccc2c1 | 19.1 µM (active) | 
22 | O=C(O)c1ccccc1C(=O)OCc1ccccc1 |  | inactive
23 | Cc1cccc2ccccc12 |  | inactive
24 | CC(O)CC(C)(C)O (stereo not given) |  | inactive
25 | COCC(C)OCC(C)OCC(C)O (stereo not given) |  | inactive
26 | O=C(OCCCCCCOC(=O)c1ccccc1)c1ccccc1 |  | inactive
27 | CN(C)C(=O)C1(N2CCCCC2)CCN(CC[C@@]2(c3ccc(Cl)c(Cl)c3)CN(C(=O)c3ccccc3)CCO2)CC1 | 20.8 µM (active) | 
28 | Clc1ccccc1C(c1ccccc1)(c1ccccc1)n1ccnc1 | 5.68 µM (active) | 
29 | O=c1c(-c2ccc(O)cc2)coc2cc(O)cc(O)c12 |  | inactive
30 | CC(C)(C)c1cc(/C=C2\SC(N)=NC2=O)cc(C(C)(C)C)c1O | 20 µM (active) | 
31 | C[C@]12CC[C@@H]3c4ccc(O)cc4CC[C@H]3[C@@H]1CC[C@H]2O |  | inactive
32 | CCCCCCCCCCCC[N+](C)(C)C | 11.9 µM (active) | 
33 | CCCCOC(=O)CC(CC(=O)OCCCC)(OC(C)=O)C(=O)OCCCC |  | inactive
34 | O=C1O[C@H]([C@@H](O)CO)C(O)=C1O |  | inactive
35 | O=C=NCCCCCCN=C=O |  | inactive
36 | COc1cccc([C@H](O)C2CCN(CCc3ccc(F)cc3)CC2)c1OC |  | inactive
37 | CC1(C)NC(=O)N(c2ccc([N+](=O)[O-])c(C(F)(F)F)c2)C1=O |  | inactive
38 | CCCCCCCC[Si](OCC)(OCC)OCC |  | inactive
39 | Oc1ccc2ccccc2c1 |  | inactive
40 | Cc1ncc(CO)c(CO)c1O |  | inactive
